# VP16 counter: counter-screen for ROR gamma inhibitors: Gal4-VP16 reporter. Drosophila S2 Gal4-VP16 UAS-luciferase, luminescence, 20 h. Potency, µM (top dose mostly 53.6 µM), without a hit: at the highest dose activity, negative = inhibition, most hits filed as inhibitors. hit rate 3.5% among 310,000. AID 2546;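 further: Gal4-VP16 expression switched on by copper sulfate through the metallothionein promoter; on the % scale 0 is the no-effect control and ±100 the full control effect; nearly all actives have a fitted effect of over 50% in size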
# TGFb inhibitor: TGF-b pathway inhibition; AID 588855; Potency, µM (titrated, usually from 46.1 µM), for inactives: at the highest dose activity, negative = inhibition, usual class: inhibitors; hit rate 1.2% among 410,000; HepG2 CAGA-GFP TGF-b/SMAD3 reporter, GFP fluorescence, 18 h; TGF-beta stimulated, 500 pg/mL final; further: on the % scale 0 is the no-effect control and ±100 the full control effect; nearly all actives have a fitted effect of over 65% in size
#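 HEPG2 CAGA-GFP reporter cells (1000/well, DMEM with 1% FBS) received compounds, then recombinant TGF-beta at 500 pg/mL final for 18 hours at 37 degrees C. Per-cell GFP summed per well was normalised to unstimulated and stimulated DMSO controls before curve fitting.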
# S2 tox: reduces viability in counter-screen for ATXN expression inhibitors; S2 cells (HEK-293 line with an ATXN2-luciferase reporter) viability, CellTiter-Fluor protease fluorescence, 24 h; Potency, µM (doses to about 56.7 µM), actives largely listed as cytotoxic; hit rate 0.49% among 400,000; further: nearly all actives have a fitted effect of over 40% in size
# HepG2 viability: kills HepG2 cells in TGF-b inhibitor counter-screen; HepG2 CAGA-GFP viability, ATP luminescence, 18 h; Potency, µM (series often up to 46.1 µM), inactives show at the top dose activity change, negative = cytotoxicity, hits mostly cytotoxic; hit rate 0.76% among 410,000; AID 588856
#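 CellTiter-Glo luminescence gave cytotoxicity after 18 hours at 37 degrees C. The cells were HepG2 CAGA-GFP in 1% FBS DMEM, stimulated with 500 pg/mL TGF-beta after compound addition. %Activity was normalised to no-cell wells (complete cell-killing) and DMSO (no toxicity), and curves were fitted and classified.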
# ATXN2 expr inh: reduces ATXN2 reporter expression in HEK-293 cells | HEK-293 ATXN2-luciferase reporter, luminescence, 24 h | Potency, µM (titrated, usually from 57 µM), inactives show top-dose activity change, negative = inhibition, usual class: inhibitors | hit rate 0.72% among 360,000 | AID 1745845; further: on the % scale 0 is the no-effect control and ±100 the full control effect; nearly all actives have a fitted effect of over 55% in size
#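 qHTS (up to 57 uM final) was run with 24 h compound exposure of reporter cells at 37 °C. Each well was multiplexed: SteadyGlo luminescence measured ATXN2-luciferase expression after a fluorogenic Gly-Phe-AFC viability readout (25 uM final).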
# RORgamma inh: inhibitors of mouse ROR gamma transcriptional activity; hit rate 5.4% among 310,000; AID 2551; Drosophila S2 Gal4-RORgamma UAS-luciferase reporter, 20 h; P51450; Potency, µM (top dose mostly 53.6 µM), without a hit: at the highest dose activity change, negative = inhibition, hits mostly inhibitors; further: on the % scale 0 is the no-effect control and ±100 the full control effect; nearly all actives have a fitted effect of over 60% in size
# Target sequence (P51450 whole entry, looked up, the tested form may be a part): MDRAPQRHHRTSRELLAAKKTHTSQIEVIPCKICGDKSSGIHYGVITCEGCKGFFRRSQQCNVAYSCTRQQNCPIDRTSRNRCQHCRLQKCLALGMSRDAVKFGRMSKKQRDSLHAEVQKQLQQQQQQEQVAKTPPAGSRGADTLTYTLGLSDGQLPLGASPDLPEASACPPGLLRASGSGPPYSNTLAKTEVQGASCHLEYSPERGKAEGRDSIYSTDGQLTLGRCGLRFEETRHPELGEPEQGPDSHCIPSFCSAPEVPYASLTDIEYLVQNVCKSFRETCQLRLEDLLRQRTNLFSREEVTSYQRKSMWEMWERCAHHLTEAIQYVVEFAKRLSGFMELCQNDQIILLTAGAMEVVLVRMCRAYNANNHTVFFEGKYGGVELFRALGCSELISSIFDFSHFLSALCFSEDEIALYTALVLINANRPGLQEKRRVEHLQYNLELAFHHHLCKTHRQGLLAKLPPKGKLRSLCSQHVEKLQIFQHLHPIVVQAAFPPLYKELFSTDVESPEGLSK
#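 Using a luciferase readout, inhibitors were identified by reduced reporter activity in Drosophila cells coexpressing a copper-inducible Gal4–ROR gamma fusion and UAS-driven Photinus luciferase, incubated 20 hr after 700 uM copper sulfate.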
# Starred values were filed as active, the others as inactive; i = inactive; ? = inconclusive; / = no result given; ! = not confirmed by another sample; [ ] = another dose, or the depositor's remark. Sampled rows, rich in hits. Any-hit rate of the full collection: about 6.1%. The call rests on the fitted dose curve; in most records, active means well fitted curve in the direction sought with a large enough effect; inconclusive means small, poorly fitted or top-dose-only effect, or another doubt; inactive means no such curve, though single readings can be large; an effect the other way counts as inactive or inconclusive. Potency means the concentration at half of the fitted maximal effect.
SMILES,VP16 counter,TGFb inhibitor,S2 tox,HepG2 viability,ATXN2 expr inh,RORgamma inh
COc1cccc(/C=C/c2nc(C#N)c(NCCc3ccc(OC)c(OC)c3)o2)c1,/,?,i,0%,?,/
NC(=O)NNC1=Nc2cccc3cccc1c23,-11%,-14%,i,-22%,-17%,-35%
O=C(COCc1cc(-c2ccco2)on1)Nc1cccc(O)c1,/,0%,/,-5%,/,/
CCN(Cc1ccccc1)c1ccc(N=Nc2nn(C)c(C)c2[N+](=O)[O-])cc1,?,11%,?,3%,63%,?
O=C(Nc1nnc(-c2ccc(Cl)cc2)o1)c1cccc(N2C(=O)CCC2=O)c1,2.2µM*,-4%,i,-3%,0%,3.2µM*
C[C@@H](c1ccccc1)N1C(=O)[C@H]2[C@H]3[C@H](O)[C@H](O)C/C(=N/OCc4ccccc4)[C@H]3CC[C@@H]2C1=O,0%[10 µM],/,/,/,/,1%[10 µM]
Cc1cc(=O)[nH]c(N/N=C/c2cc(C)n(-c3ccccc3)c2C)n1,-19%,-1%,?,-25%,-7%,?
Cn1ncc2c(N3CCN(c4ccccc4F)CC3)ncnc21,3%,-13%,i,-20%,19%,0%
O=C(N/N=C/c1c(F)c(F)c(F)c(F)c1F)c1cc(-c2ccccc2)nc2ccccc12,12%,-11%,i,4%,9%,8%
Cc1c(CCNC(=O)c2ccc(Br)o2)sc2nc(-c3ccc(Cl)cc3)nn12,/,11µM*,/,-33%,/,/
COc1ccc(C2=NS(=O)(=O)N(C)C(C(=O)Nc3ccc(C(C)=O)cc3)=C2)cc1OC,16µM*,?,?,-18%,?,14%
C=CCNC(=S)Nc1cc(Cl)ccc1OC,?,-16%,i,5%,3%,13µM*
CCOc1ccc(CNC(=O)CSc2nnc(C)c3c(C)n(-c4ccccc4)nc23)cc1,/,?,i,-2%,-26%,/
CC(=O)c1c(C)oc2c(Br)cc(NS(=O)(=O)c3ccc(Br)cc3)cc12,/,8%,i,1%,-2%,/
Cc1ccc(N=Nc2ccc(O)c3ncccc23)cc1C,0.5µM*,3%,?,-14%,-38%,0.14µM*
CCCOc1ccc2c(c1)C(=NN=C(N)N)c1cc(OCCC)ccc1-2,-23%,?,25µM*,-104%,20µM*,14µM*
CC(=O)[C@]1(O)Cc2c(O)c3c(c(O)c2[C@@H](O[C@H]2C[C@H](N)[C@@H](O)[C@H](C)O2)C1)C(=O)c1ccccc1C3=O,/,/,/,/,0.14µM*,/
CC(C)CCN1NC2(CCCC(C)C2)NC1=S (stereo not given),-30%,?,i,-6%,-11%,7.1µM*
COC(=O)c1ccc(C(=O)Nc2nnc(-c3cccnc3)o2)cc1,2.8µM*,/,/,/,/,2.5µM*
CC[C@H](CO)Nc1nc(NCc2ccccc2)c2ncn(C(C)C)c2n1,/,/,/,/,24µM*,/
O=C(c1cnn(-c2nccc(-c3ccccc3F)n2)c1C1CC1)N1CCN(CCO)CC1,/,/,i,/,/,/
O=C(NC1CCCCCC1)c1ccc2c(c1)sc1nc(-c3ccc(F)cc3)cn12,/,-8%,/,-11%,/,/
Cc1csc2ncnc(NCCc3ccccn3)c12,10µM*,-6%,i,1%,-12%,-6%
CCCn1nc([N+](=O)[O-])c(C(C#N)c2nc3ccccc3s2)c(Cl)c1=O (stereo not given),?,?,i,11µM*,-1%,-45%
CC(C)NC(=S)NC(=O)/C=C/c1ccc(F)cc1,7.1µM*,?,i,7%,16%,1.8µM*
Oc1ccc(N=Nc2ccccc2C(F)(F)F)c2cccnc12,3.5µM*,-36%,i,-21%,/,3.5µM*
CN(C)CCN(Cc1ccccc1)C(c1cc2ccccc2o1)c1nnnn1C(C)(C)C (stereo not given),/,/,?,/,-14%,/
CC(C)(CN1CCNCC1)NS(=O)(=O)c1ccc(Cl)cc1,/,?,i,25µM*,?,/
